Shown are actives, neighbours in structure and some others; about 19% of the full set was active somewhere.
DT40 TDP1 CPT: qHTS for Inhibitors of human tyrosyl-DNA phosphodiesterase 1 (TDP1): qHTS in cells in presence of CPT. actives 12% (n = 420,000). Potency, µM (top dose mostly 46.2 µM), most hits filed as inhibitors. chicken DT40 Tdp1-/-;hTDP1 cells + 20 nM CPT, ATP luminescence, 48 h; further: nearly all actives have a fitted effect of over 55% in size
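Chicken DT40 Tdp1-/- cells complemented with human TDP1, 400 cells/well, exposed to compounds plus 20 nM camptothecin for at least 48 h at 37 C; viability read as ATP content by CellTiter-Glo luminescence.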
TDP1 cell noCPT: qHTS for Inhibitors of human tyrosyl-DNA phosphodiesterase 1 (TDP1): qHTS in cells in absence of CPT; actives 15% (n = 420,000); Potency, µM (highest dose often 46.2 µM), hits mostly inhibitors; DT40 Tdp1-/- hTDP1 cells, no CPT, ATP luminescence, 48 h; further: nearly all actives have a fitted effect of over 55% in size
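Seeded 400 DT40-hTDP1 cells/well (vehicle DMSO, no 20 nM CPT); pinned compounds; ≥48 hr at 37 °C; CellTiter-Glo luminescence as viability measure.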
TDP1 inh: qHTS Assay for Inhibitors of Tyrosyl-DNA Phosphodiesterase (TDP1) | AID 485290, 2010 | actives 0.28% (n = 350,000) | Tyrosyl-DNA phosphodiesterase 1 (Homo sapiens), Q9NUW8 | Potency, µM (highest dose often 130 µM), usual class: inhibitors | recombinant TDP1, AlphaScreen DNA substrate cleavage; further: nearly all actives have a fitted effect of over 40% in size
Target sequence (Q9NUW8 whole entry, looked up): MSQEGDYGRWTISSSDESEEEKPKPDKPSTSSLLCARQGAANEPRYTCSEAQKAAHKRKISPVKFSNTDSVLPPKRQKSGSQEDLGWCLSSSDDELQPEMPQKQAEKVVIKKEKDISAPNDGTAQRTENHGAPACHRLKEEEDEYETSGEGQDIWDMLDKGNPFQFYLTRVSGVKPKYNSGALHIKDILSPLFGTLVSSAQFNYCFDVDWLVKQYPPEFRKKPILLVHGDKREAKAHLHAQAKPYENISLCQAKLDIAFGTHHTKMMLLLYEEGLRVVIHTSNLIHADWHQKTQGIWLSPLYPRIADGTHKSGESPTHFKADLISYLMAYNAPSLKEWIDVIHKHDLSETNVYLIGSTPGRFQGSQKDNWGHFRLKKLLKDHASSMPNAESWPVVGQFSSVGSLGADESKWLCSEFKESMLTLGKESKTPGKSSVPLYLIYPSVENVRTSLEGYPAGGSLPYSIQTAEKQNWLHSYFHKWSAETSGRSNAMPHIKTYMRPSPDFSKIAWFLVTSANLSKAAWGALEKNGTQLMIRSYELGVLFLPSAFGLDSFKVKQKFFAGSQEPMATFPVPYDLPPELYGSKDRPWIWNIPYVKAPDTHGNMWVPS
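Recombinant human Tdp1 (E. coli-expressed, 1 nM final) preincubated with compounds 15 min at room temperature, then 5'-biotin/3'-phosphotyrosine-FITC DNA substrate (15 nM final) added for 5 min. AlphaScreen beads (10 ug/ml final) added 10 min; cleavage lowers signal.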
HepG2 tox: qHTS for Inhibitors of TGF-b: Cytotox Counterscreen; Potency, µM (top dose mostly 46.1 µM), usual class: cytotoxic; HepG2 CAGA-GFP viability, ATP luminescence, 18 h; AID 588856, 2011; actives 0.76% (n = 410,000)
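HepG2 CAGA-GFP cells (1000/well, DMEM with 1% FBS) received compound, then TGF-beta at 500 pg/mL final, and were incubated 18 hours at 37 degrees C. Viability was read by CellTiter-Glo luminescence. Media-only wells were set as complete cell-killing and DMSO as no toxicity.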
IL-1B inflam inh: qHTS for Inhibitors of Inflammasome Signaling: IL-1-beta AlphaLISA Primary Screen; THP-1 LPS/ATP IL-1B secretion, AlphaLISA, 16 h; stronger effect = lower value; activity change, % at 57.5 µM; actives 4.7% (n = 360,000); AID 743279, 2014; in the data active means activity change below about -50%; inconclusive means mostly about -30% to -49%
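Secreted IL-1B measured by AlphaLISA bead assay after 16 h compound exposure of THP-1 cells; compounds (final up to 57.5 uM) added 1 h before LPS (250 ng/mL) and ATP (1.25 mM) stimulation; lower signal means less secretion.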
TGFb SMAD3 inh: qHTS for Inhibitors of TGF-b. HepG2 CAGA-GFP TGF-b/SMAD3 reporter, GFP fluorescence, 18 h; TGF-beta stimulated, 500 pg/mL final. Potency, µM (doses to about 46.1 µM), actives largely listed as inhibitors. actives 1.2% (n = 410,000); further: nearly all actives have a fitted effect of over 65% in size
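GFP signal (ex488/em500-530) from TGF-beta-stimulated HEPG2 CAGA-GFP cells, 500 pg/mL final, 18 h at 37 degrees C in DMEM plus 1% FBS, normalized to unstimulated and DMSO-stimulated controls.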
Of the large screens only hits and unclear results are named; the others gave an inactive call. Unless noted, the call rests on the fitted dose curve; in most records, active means well fitted curve in the direction sought with a large enough effect; inconclusive means small, poorly fitted or top-dose-only effect, or another doubt; inactive means no such curve, though single readings can be large; an effect the other way counts as inactive or inconclusive.

CCOC(=O)c1ccc(NS(=O)(=O)c2cc3c(cc2C)n(C)c(=O)c(=O)n3C)cc1	DT40 TDP1 CPT inconclusive, TDP1 cell noCPT inconclusive (no result: IL-1B inflam inh)
Cc1ccc(C)c(NC(=O)c2cnc(N3CCCC3)nc2C)c1	TDP1 cell noCPT inconclusive (no result: IL-1B inflam inh)
Cc1ccc(-c2cc(C(F)(F)F)nc(SCC(=O)c3cccc([N+](=O)[O-])c3)n2)cc1	DT40 TDP1 CPT inconclusive, TDP1 cell noCPT inconclusive, IL-1B inflam inh -53
Cn1c(=O)c2sccc2n2c(CCC(=O)N3CCN(c4cccc(Cl)c4)CC3)nnc12	DT40 TDP1 CPT inconclusive, TDP1 cell noCPT 5.8µM (no result: IL-1B inflam inh)
O=C(CN1CCC(Cc2ccccc2)CC1)NC(=O)NCc1ccccc1	IL-1B inflam inh -52, TGFb SMAD3 inh inconclusive
O=S(=O)(NCC1CCCN(Cc2ccccc2)C1)c1cccc2cccnc12 (configuration not stated)	IL-1B inflam inh inconclusive
O=C(CNC(=O)c1ccc(Br)o1)Nc1cccc(S(=O)(=O)N2CCCC2)c1	none
O=C(NNc1cc(Cl)cc(Cl)c1)c1cccs1	DT40 TDP1 CPT inconclusive, TDP1 cell noCPT 18µM
O=C(CSc1ccccc1)NCc1ccc(F)cc1	none
CCOC(=O)C1CCCN(C(=O)c2sc(-c3ccccc3)nc2C)CC1 (configuration not stated)	DT40 TDP1 CPT inconclusive, TDP1 cell noCPT 15µM (no result: TDP1 inh)
C=C(C)Cn1c(=O)c2c(nc3n2CCN3c2ccc(CC)cc2)n(C)c1=O	TDP1 cell noCPT inconclusive (no result: IL-1B inflam inh)
COc1cc2c(cc1OC)C(c1cccs1)N(C(=O)C(C)C)CC2 (configuration not stated)	DT40 TDP1 CPT inconclusive, TGFb SMAD3 inh inconclusive
CCc1ccc(CNC(=O)CSc2c3c(nc4ccc(Cl)cc24)CCCC3)cc1	TDP1 cell noCPT inconclusive (no result: IL-1B inflam inh)
COc1ccc(CCNC(=O)CSc2cc(=O)n(C)c3ccccc23)cc1OC	none (no result: IL-1B inflam inh)
CC(C)N(Cc1nc(-c2ccc(Cl)cc2)no1)C(=O)c1ccc(C(C)(C)C)cc1	TDP1 cell noCPT inconclusive, TGFb SMAD3 inh inconclusive (no result: IL-1B inflam inh)
CC1=CC(C)(C)N(S(=O)(=O)c2ccc(C)cc2)c2cc(C)ccc21	DT40 TDP1 CPT 5.8µM, TDP1 cell noCPT 5.17µM, TGFb SMAD3 inh inconclusive
Cc1cc2cc(CNC(=O)C(C)Oc3ccccc3)ccc2n1C (configuration not stated)	DT40 TDP1 CPT inconclusive, TDP1 cell noCPT inconclusive (no result: TDP1 inh)
CCCCCCCCCNC(=O)[C@H](NC(=O)COc1ccccc1)[C@@H]1NC(C(=O)OC)C(C)(C)S1 (some centres not stated)	DT40 TDP1 CPT inconclusive, TDP1 cell noCPT inconclusive, TGFb SMAD3 inh 11µM (no result: TDP1 inh)
COc1ccc(Br)cc1CN(C)C(=O)CNC(=O)c1ccc2ccccc2c1	TDP1 cell noCPT inconclusive, IL-1B inflam inh -75.4
O=C(Nc1cccc(-c2cn3ccccc3n2)c1)c1ccccc1	DT40 TDP1 CPT inconclusive, TDP1 cell noCPT inconclusive, IL-1B inflam inh -68
O=C(CSC1=Nc2ccccc2N=C(c2ccc(F)cc2)C1)NCc1ccc(Cl)cc1	DT40 TDP1 CPT 20.6µM, TDP1 cell noCPT inconclusive (no result: IL-1B inflam inh)
CC1CCCC/C1=N\NC(=S)Nc1ccccc1 (configuration not stated)	none
CC1CCN(CCCOc2ccc(OCc3ccccc3)cc2)CC1	DT40 TDP1 CPT inconclusive, TDP1 cell noCPT inconclusive

High-throughput results: PubChem BioAssay, National Center for Advancing Translational Sciences (NCATS)
